This is an account of results in PubChem BioAssay (NCI).

About 83,000 compounds went through this panel and 20% of them were active in at least one assay; those are over-represented in the sample as a whole.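 Single-dose data. Exposure time 48 hours. Values below 10 considered active.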 Unmarked numbers belong to inactive results. Active and inactive are the calls of the source.

Test systems include NCI-H23 lung; NCI-H226 lung; NCI-H322M lung; HOP-62 NSCLC; NCI-H460 lung; HOP-92 NSCLC; NCI-H522 lung; A549/ATCC NSCLC; 786-0 renal; COLO 205 colon; DU-145 prostate; K-562 leukemia; MALME-3M melanoma; MDA-MB-231 breast; RXF 393 renal; SF-268 CNS; SF-295 CNS; SF-539 CNS; UACC-257 melanoma; M14 melanoma.
What all share (test): NCI-60 one-dose screen, 48 h (100 = growth as untreated, 0 = no growth, -100 = all killed)
Settings in all cases: 10 µM unless noted

Take `CC1=C(C(=O)c2ccccc2)C(c2ccc3c(c2)OCO3)NC(=S)N1` (stereo not given): the growth in the test on NCI-H23 lung was 48%; in the test with NCI-H226 lung it was 66.5%; in the test on NCI-H322M lung, 67.7%; with HOP-62 NSCLC, 51.8%; in the test on NCI-H460 lung, 8.05% (active); in the test with HOP-92 NSCLC, 92.3%. The growth in the test on NCI-H522 lung is 38.3%; in the test on A549/ATCC NSCLC, 40.3%; in the test on 786-0 renal it was 58.9%; in the test with COLO 205 colon, 47.6%; in the test on DU-145 prostate it was 78.7%; in the test on K-562 leukemia it was 24.6%. For the same molecule, the growth in the test with MALME-3M melanoma was 54.5%; in the test with MDA-MB-231 breast, 79.1%; with RXF 393 renal, 59.5%; with SF-268 CNS, 75.8%; with SF-295 CNS it was 51.2%; in the test with SF-539 CNS, 36.4%. In addition, the growth with UACC-257 melanoma was 57.2%; in the test with M14 melanoma, 34.6%.

Consider `Cc1c(Cl)cccc1NC(=O)c1sc2nc3c(cc2c1N)CCCC3`, for which the growth in the test with NCI-H23 lung is 58.9%; in the test with NCI-H226 lung, 69.3%; with NCI-H322M lung, 74.2%; with HOP-62 NSCLC it was 25.2%; with NCI-H460 lung, 12.9%; in the test with HOP-92 NSCLC, 25.6%. The growth was 4.4% (active) in the test with NCI-H522 lung; 39.1% with A549/ATCC NSCLC; 29.8% in the test with 786-0 renal; 22.1% in the test with COLO 205 colon; 39.9% in the test on DU-145 prostate; 13.7% with K-562 leukemia. Besides, the growth was 67.7% with MALME-3M melanoma; 49.5% with MDA-MB-231 breast; 40% in the test on RXF 393 renal; 49.3% in the test with SF-268 CNS; 8.07% (active) in the test with SF-295 CNS; 4.43% (active) in the test with SF-539 CNS. In addition, the values for the growth in the test on UACC-257 melanoma and with M14 melanoma were 37.7% and 25.3%, respectively.

On to `CCOC(=O)c1ccc2c(c1)[n+](=O)c(C(C)=O)c(C(F)(F)F)n2[O-]`, for which the growth was -16.9% (active) in the test with NCI-H23 lung; 41.2% with NCI-H226 lung; 94.4% in the test on NCI-H322M lung; 25.5% in the test on HOP-62 NSCLC; -50.7% (active) in the test on NCI-H460 lung; -29.9% (active) in the test with HOP-92 NSCLC. For the same molecule, the growth in the test on NCI-H522 lung was -83.8% (active); in the test with A549/ATCC NSCLC, 19.2%; in the test on 786-0 renal it was 11.4%; with COLO 205 colon it was -78.3% (active); in the test on DU-145 prostate it was -88.5% (active); with K-562 leukemia, -76.7% (active). Moreover, the growth with MALME-3M melanoma is -40% (active); in the test on MDA-MB-231 breast, 22.2%; in the test with RXF 393 renal, 31.6%; with SF-268 CNS, -51.8% (active); in the test with SF-295 CNS, 23%; with SF-539 CNS, 29.7%. The results for the growth in the test with UACC-257 melanoma and with M14 melanoma were -37.1% (active) and 8.64% (active), respectively.

On to `COc1cc2c(c(OC)c1OC)C(=O)CC(c1cccc(C(=O)Nc3ccc(Br)cc3)c1)O2` (stereo not given), for which the growth in the test on NCI-H23 lung is 60.3%; in the test on NCI-H226 lung, 37.6%; with NCI-H322M lung, 59.9%; with HOP-62 NSCLC it was 86%; in the test on NCI-H460 lung, 78.8%; in the test with HOP-92 NSCLC, -8.2% (active). Further, the growth in the test on NCI-H522 lung was 48.5%; with A549/ATCC NSCLC, 78.8%; in the test with 786-0 renal it was 71.8%; with COLO 205 colon it was 81.7%; in the test on DU-145 prostate, 73%; in the test with K-562 leukemia it was 6.2% (active). In addition, the growth in the test on MALME-3M melanoma is 70%; in the test with MDA-MB-231 breast, 50.8%; in the test with RXF 393 renal, 66.5%; in the test on SF-268 CNS, 64.2%; with SF-295 CNS, 63.6%; with SF-539 CNS, 82.8%. The growth in the test with UACC-257 melanoma was 74.7%; with M14 melanoma, 57.7%.

For `COc1cc2ncnc(Nc3ccc(S(=O)(=O)Nc4cc(C)on4)cc3)c2cc1OCCCN1CCOCC1`, the growth is 100% with NCI-H23 lung; 94% in the test on NCI-H226 lung; 101% with NCI-H322M lung; 95.8% in the test with HOP-62 NSCLC; 110% in the test with NCI-H460 lung; 87.4% with HOP-92 NSCLC. The growth with NCI-H522 lung is 96.8%; in the test with A549/ATCC NSCLC, 95.3%; in the test on 786-0 renal, 107%; in the test with COLO 205 colon it was 106%; with DU-145 prostate, 108%; in the test with K-562 leukemia, 102%. The growth is 95.3% in the test on MALME-3M melanoma; 105% in the test on MDA-MB-231 breast; 102% with RXF 393 renal; 98.1% in the test on SF-268 CNS; 97.7% in the test with SF-295 CNS; 99.4% with SF-539 CNS. For the same molecule, the growth in the test with UACC-257 melanoma is 99.8%; in the test on M14 melanoma, 105%.

For `Cc1nc2ccccc2c(/C=C/c2ccc(Cl)cc2)c1C(=O)/C=C/c1ccccc1`, the growth was 22.2% in the test with NCI-H23 lung; 40.2% in the test on NCI-H226 lung; 41.2% in the test on NCI-H322M lung; -36.7% (active) with HOP-62 NSCLC; -33% (active) in the test on NCI-H460 lung; 41.4% in the test with HOP-92 NSCLC. Moreover, the growth in the test with NCI-H522 lung is -13.3% (active); in the test with A549/ATCC NSCLC, 21.2%; with 786-0 renal it was 7.29% (active); in the test on COLO 205 colon, -5.72% (active); with DU-145 prostate it was 9.75% (active); with K-562 leukemia, 6.19% (active). Moreover, the growth was -20.4% (active) in the test with MALME-3M melanoma; 9.11% (active) in the test on MDA-MB-231 breast; -41.8% (active) in the test on RXF 393 renal; 51.3% with SF-268 CNS; 10.7% in the test on SF-295 CNS; -48.8% (active) in the test on SF-539 CNS. Besides, the growth in the test on UACC-257 melanoma is -3.79% (active); in the test on M14 melanoma, -0.144% (active).

For `CN(Cc1ccccc1)c1nc(Cl)c(C2CC(c3ccc(Cl)cc3)=NN2c2cc(Cl)cc(Cl)c2)s1` (stereo not given), the growth with NCI-H23 lung was 94.3%; in the test on NCI-H226 lung, 102%; with NCI-H322M lung it was 102%; with HOP-62 NSCLC, 91.6%; in the test with NCI-H460 lung it was 106%; in the test on HOP-92 NSCLC it was 91.6%. Also, the growth in the test on NCI-H522 lung was 91.3%; with A549/ATCC NSCLC, 95%; in the test on 786-0 renal, 93.8%; in the test with COLO 205 colon, 105%; with DU-145 prostate, 109%; in the test with K-562 leukemia it was 87%. For the same molecule, the growth in the test on MALME-3M melanoma was 97.3%; with MDA-MB-231 breast, 110%; with RXF 393 renal it was 104%; in the test on SF-268 CNS, 100%; with SF-295 CNS, 95.3%; in the test on SF-539 CNS, 106%. In addition, the growth was 110% in the test on UACC-257 melanoma and 96.1% in the test with M14 melanoma.
